These results are taken from PubChem BioAssay (EPA / NIEHS).

Activity calls are given as the source filed them. The calls were made as follows: active = hit-call score of the fitted dose curve at least 0.9, where 1 is the maximum; inactive = score below 0.9.

Common to all, as to details: mRNA level, 48 h; actives raise or lower the signal
Read-out in one test: MYC, MYC (gene 4609)
Kind of test: LTEA_HepaRG_MYC: Life Technologies and Expression Analysis (LTEA) Assay for MYC using HepaRG (AID 2283518). A digest of the protocol:
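qRT-PCR read-out of MYC transcript (Fluidigm TaqMan, housekeeping-normalized) after 48 h chemical exposure of HepaRG cells; eight concentrations, top 100 uM, half-log steps. Bidirectional curve fitting against 0.5% DMSO vehicle baseline.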

Read-out in test [1]: matrix metalloproteinase-3 (MMP3), MMP3 (gene 4314)
Kind of test: LTEA_HepaRG_MMP3: Life Technologies and Expression Analysis (LTEA) Assay for matrix metalloproteinase-3 (MMP3) using HepaRG (AID 2283519). A digest of the protocol:
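Human liver HepaRG cultures received chemicals (top concentration 100 uM, 0.5% DMSO) for 48 h in duplicate. MMP3 mRNA induction or loss was then assessed via TaqMan qRT-PCR with housekeeping-gene normalisation.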

Read-out in test [2]: Paternally Expressed 10 (PEG10), PEG10 (gene 23089)
Description: LTEA_HepaRG_PEG10: Life Technologies and Expression Analysis (LTEA) Assay for Paternally Expressed 10 (PEG10) using HepaRG (AID 2283520).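 As to AC50: differentiated HepaRG human liver cells in serum-free induction medium with 0.5% DMSO; PEG10 transcript by qRT-PCR normalised to ACTB GAPDH and POLR2A.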 Put shortly: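 PEG10 transcript measured by Fluidigm qRT-PCR, normalized to three housekeeping genes, in HepaRG cells treated 48 h (highest 100 uM, half-log steps, 0.5% DMSO vehicle). Cells plated 48 h before switching to serum-free induction medium.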

Read-out in test [3]: Protein phosphatase 2A (PPP2R4), PTPA (gene 5524)
Description: LTEA_HepaRG_PPP2R4: Life Technologies and Expression Analysis (LTEA) Assay for Protein phosphatase 2A (PPP2R4) using HepaRG (AID 2283522). Put shortly: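 Expression was quantified by Fluidigm qRT-PCR normalised to three housekeeping genes after 48 h treatment. Human HepaRG cells received an 8-point series from 100 µM downward by half-logs, in duplicate with 0.5% DMSO vehicle and 1 mM phenobarbital as induction control.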

Read-out in test [4]: Phosphatase and tensin (PTEN), PTEN (gene 5728)
Kind of test: LTEA_HepaRG_PTEN: Life Technologies and Expression Analysis (LTEA) Assay for Phosphatase and tensin (PTEN) using HepaRG (AID 2283523). A digest of the protocol: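 Expression of PTEN is quantified in the human liver line HepaRG following two days of dosing (top concentration 100 uM, half-log dilutions, 0.5% DMSO). Values derive from bidirectional curve fitting relative to DMSO controls.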

Read-out in test [5]: solute carrier (SLC22A1), SLC22A1 (gene 6580)
Kind of test: LTEA_HepaRG_SLC22A1: Life Technologies and Expression Analysis (LTEA) Assay for solute carrier (SLC22A1) using HepaRG (AID 2283524).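 As to AC50: differentiated human HepaRG liver cells in serum-free induction medium.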 A digest of the protocol: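 Transcript induction or suppression of SLC22A1 in human HepaRG cultures is scored after 48 h chemical treatment, with DMSO (0.5%) as baseline for bidirectional fitting. Concentrations span eight half-log points topping at 100 uM.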

Read-out in test [6]: Nuclear factor erythroid 2-related factor 2 (Homo sapiens) (UniProt Q16236)
Description: LTEA_HepaRG_NFE2L2: Life Technologies and Expression Analysis (LTEA) Assay for Nuclear factor erythroid 2-related factor 2 (NFE2L2) Transcription Factor using HepaRG (AID 2283527). A digest of the protocol: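 Human liver HepaRG line treated in duplicate for 48 h with an eight-point series topping at 100 uM. Gene expression of NFE2L2 by qRT-PCR, bidirectionally fitted against the vehicle control.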

Read-out in test [7]: succinate dehydrogenase complex iron sulfur subunit B (SDHB), SDHB (gene 6390)
Kind of test: LTEA_HepaRG_SDHB: Life Technologies and Expression Analysis (LTEA) Assay for succinate dehydrogenase complex iron sulfur subunit B (SDHB) using HepaRG (AID 2283528). Put shortly: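 SDHB transcript level read by TaqMan qRT-PCR, housekeeping-normalised (ACTB, GAPDH, POLR2A), after 48 h chemical treatment of plated HepaRG cells; eight concentrations top 100 uM, half-log steps, 0.5% DMSO, duplicates; fitted both directions against DMSO.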

Read-out in test [8]: Signal transducer and activator of transcription 3 (Homo sapiens) (UniProt P40763)
Kind of test: LTEA_HepaRG_STAT3: Life Technologies and Expression Analysis (LTEA) Assay for Signal transducer and activator of transcription (STAT3) using HepaRG (AID 2283529). A digest of the protocol: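 In this transcriptional endpoint, HepaRG cultures receive test chemicals at up to 100 uM for 48 h, tested in duplicate. STAT3 mRNA is normalized to ACTB, GAPDH and POLR2A.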

Read-out in test [9]: solute carrier (SLCO1B1), SLCO1B1 (gene 10599)
Kind of test: LTEA_HepaRG_SLCO1B1: Life Technologies and Expression Analysis (LTEA) Assay for solute carrier (SLCO1B1) using HepaRG (AID 2283530). Put shortly: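 SLCO1B1 transcript read by qRT-PCR (Fluidigm arrays), normalized to three housekeeping genes, after 48 h chemical exposure of HepaRG cells; bidirectional concentration-response fitting versus 0.5% DMSO baseline. Eight-point half-log series, maximum 100 uM.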

Read-out in test [10]: Transforming Growth Factor (TGFA), TGFA (gene 7039)
Kind of test: LTEA_HepaRG_TGFA: Life Technologies and Expression Analysis (LTEA) Assay for Transforming Growth Factor (TGFA) using HepaRG (AID 2283532). Put shortly:
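Gene expression of TGFA was quantified by qRT-PCR after human HepaRG cells were treated for 48 h with test chemicals (eight concentrations, highest 100 uM, 0.5% DMSO). Activity in either direction was fitted relative to DMSO.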

Read-out in test [11]: Transforming Growth Factor (TGFB1), TGFB1 (gene 7040)
Description: LTEA_HepaRG_TGFB1: Life Technologies and Expression Analysis (LTEA) Assay for Transforming Growth Factor (TGFB1) Transporter using HepaRG (AID 2283533). Put shortly: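 qRT-PCR readout of TGFB1 transcript in HepaRG lysates, normalized to three housekeeping genes; gain or loss of signal fitted relative to 0.5% DMSO vehicle. Exposure: 48 h, 8-point curve from 100 uM, duplicate wells.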

Read-out in the next test: TIMP1, TIMP1 (gene 7076)
Kind of test: LTEA_HepaRG_TIMP1: Life Technologies and Expression Analysis (LTEA) Assay for TIMP1 using HepaRG (AID 2283534).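 As to outcome: TaqMan qRT-PCR signal normalized to ACTB GAPDH and POLR2A housekeeping genes.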 Put shortly:
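HepaRG, 48 h exposure, 8-pt half-log series from 100 uM in 0.5% DMSO, duplicates; TIMP1 transcript by Fluidigm qRT-PCR, housekeeping-normalized; bidirectional curve fit vs DMSO baseline.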

Read-out in test [12]: Tumor necrosis factor receptor 1 (TNFRSF1A), TNFRSF1A (gene 7132)
Description: LTEA_HepaRG_TNFRSF1A: Life Technologies and Expression Analysis (LTEA) Assay for Tumor necrosis factor receptor 1 (TNFRSF1A) using HepaRG (AID 2283535). A digest of the protocol:
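HepaRG, 48 h plating then 48 h chemical exposure, serum-free induction media; 8-pt CRC from 100 uM, half-log, 0.5% DMSO vehicle, duplicates. Readout: TaqMan qRT-PCR (Fluidigm), housekeeping-gene normalized; bidirectional fit vs DMSO.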

Read-out in test [13]: Thyroid Hormone Responsive (THRSP), THRSP (gene 7069)
Description: LTEA_HepaRG_THRSP: Life Technologies and Expression Analysis (LTEA) Assay for Thyroid Hormone Responsive (THRSP) using HepaRG (AID 2283536). Put shortly: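 Cell model: human HepaRG, approx. 100,000 cells/well, 0.5% DMSO vehicle. Exposure lasts 48 h; phenobarbital 1 mM serves as induction positive control. Gene expression is measured by qRT-PCR against three endogenous control genes.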

Read-out in test [14]: Pyruvate Dehydrogenase Kinase 4 (PDK4), PDK4 (gene 5166)
Description: LTEA_HepaRG_PDK4: Life Technologies and Expression Analysis (LTEA) Assay for Pyruvate Dehydrogenase Kinase 4 (PDK4) using HepaRG (AID 2283525). Put shortly:
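Eight-point, half-log concentration series (max 100 uM, 0.5% DMSO) applied to differentiated HepaRG cells for 48 h in duplicate. Endpoint: PDK4 mRNA induction or repression by qRT-PCR against DMSO baseline.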

Read-out in test [15]: sulfotransferase 2A1 (SULT2A1), SULT2A1 (gene 6822)
Kind of test: LTEA_HepaRG_SULT2A1: Life Technologies and Expression Analysis (LTEA) Assay for sulfotransferase 2A1 (SULT2A1) using HepaRG (AID 2283531). Put shortly:
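HepaRG, 48 h chemical exposure, 8-pt half-log curve from 100 uM in 0.5% DMSO, duplicates. Readout: TaqMan qRT-PCR of SULT2A1 mRNA, housekeeping-normalized. Bidirectional fit vs DMSO baseline.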

Read-out in test [16]: UDP glucuronosyltransferase (UGT1A1), UGT1A1 (gene 54658)
Kind of test: LTEA_HepaRG_UGT1A1: Life Technologies and Expression Analysis (LTEA) Assay for UDP glucuronosyltransferase (UGT1A1) using HepaRG (AID 2283538). A digest of the protocol:
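UGT1A1 transcript level, measured by qRT-PCR with three housekeeping genes for normalization, after 48 h treatment of human HepaRG cells (0.5% DMSO, duplicates, up to 100 uM, half-log steps, 8 points). Curves fit both directions against DMSO baseline.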

Sequence of Signal transducer and activator of transcription 3 (Homo sapiens) (P40763 whole entry, looked up): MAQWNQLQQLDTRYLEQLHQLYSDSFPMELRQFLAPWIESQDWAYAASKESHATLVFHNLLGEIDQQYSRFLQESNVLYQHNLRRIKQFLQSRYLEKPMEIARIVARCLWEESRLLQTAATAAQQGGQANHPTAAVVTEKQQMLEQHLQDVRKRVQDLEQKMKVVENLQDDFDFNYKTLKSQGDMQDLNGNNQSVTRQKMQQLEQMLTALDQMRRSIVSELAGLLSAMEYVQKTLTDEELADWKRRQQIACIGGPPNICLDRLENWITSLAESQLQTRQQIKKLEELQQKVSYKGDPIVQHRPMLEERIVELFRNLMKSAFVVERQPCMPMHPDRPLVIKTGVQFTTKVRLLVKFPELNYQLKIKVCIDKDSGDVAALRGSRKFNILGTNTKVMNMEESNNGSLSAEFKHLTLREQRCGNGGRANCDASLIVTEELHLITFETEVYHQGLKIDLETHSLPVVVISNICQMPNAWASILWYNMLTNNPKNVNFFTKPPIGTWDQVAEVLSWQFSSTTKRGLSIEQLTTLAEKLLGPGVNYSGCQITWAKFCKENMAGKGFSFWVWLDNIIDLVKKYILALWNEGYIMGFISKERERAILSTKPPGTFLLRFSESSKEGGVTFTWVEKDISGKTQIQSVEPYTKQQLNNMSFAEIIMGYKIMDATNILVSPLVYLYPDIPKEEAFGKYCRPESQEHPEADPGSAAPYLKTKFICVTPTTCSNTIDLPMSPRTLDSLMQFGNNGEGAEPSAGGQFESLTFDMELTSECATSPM
Sequence of Nuclear factor erythroid 2-related factor 2 (Homo sapiens) (Q16236 whole entry, looked up): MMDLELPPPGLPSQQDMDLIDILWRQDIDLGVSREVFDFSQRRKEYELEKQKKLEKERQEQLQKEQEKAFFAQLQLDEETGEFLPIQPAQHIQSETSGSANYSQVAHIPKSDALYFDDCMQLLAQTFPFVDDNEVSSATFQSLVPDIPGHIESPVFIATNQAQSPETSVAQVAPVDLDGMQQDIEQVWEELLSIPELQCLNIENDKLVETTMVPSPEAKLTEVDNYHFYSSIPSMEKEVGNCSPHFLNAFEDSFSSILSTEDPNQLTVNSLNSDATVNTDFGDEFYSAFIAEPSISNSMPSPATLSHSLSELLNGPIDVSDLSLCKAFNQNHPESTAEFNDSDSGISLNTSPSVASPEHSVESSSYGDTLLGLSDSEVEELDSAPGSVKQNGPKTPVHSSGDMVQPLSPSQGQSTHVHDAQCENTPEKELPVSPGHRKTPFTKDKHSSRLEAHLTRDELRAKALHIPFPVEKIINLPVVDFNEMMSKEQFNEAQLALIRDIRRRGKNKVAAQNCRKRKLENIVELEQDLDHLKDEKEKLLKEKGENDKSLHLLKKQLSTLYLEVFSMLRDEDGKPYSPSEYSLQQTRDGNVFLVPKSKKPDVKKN

For the molecule `Nc1ccn([C@@H]2O[C@H](CO)[C@@H](O)[C@@H]2O)c(=O)n1`, the outcome with MYC, MYC (gene 4609) is “inactive”; in test [1] it was “inactive”; in test [2], “inactive”; in [3], “inactive”; in test [4], “inactive”; in [5] it was “inactive”. Also, the call in test [6], in test [7], in [8], in test [9], in test [10] and in test [11] was inactive. Also, the outcome in the test with TIMP1, TIMP1 (gene 7076) was “inactive”; in test [12], “inactive”; in test [13], “inactive”.
As for `c1ccc2c(c1)-c1cccc3c1c-2cc1ccccc13`, the AC50 is 2.06 µM (active) with MYC, MYC (gene 4609); 8.43 µM (active) in test [2]; 14.3 µM (active) in [3]; 18.8 µM (active) in test [5]; 8.2 µM (active) in [14]; 11.4 µM (active) in [7]. Besides, the AC50 in test [8] was 6.57 µM (active); in test [9], 13.7 µM (active); in test [15], 16.8 µM (active); in test [10], 7.13 µM (active); with TIMP1, TIMP1 (gene 7076), 4.93 µM (active); in [12], 14.7 µM (active). Also, the half-maximal activity concentration (AC50) in [13] was 27.7 µM (active). The result in test [1], in test [4], in [6] and in [11] was inactive.
Consider `O=S1(=O)CCCO1`, for which the outcome in the test with MYC, MYC (gene 4609) is “inactive”; in [1], “inactive”; in [2], “inactive”; in [3] it was “inactive”; in [4] it was “inactive”; in [5], “inactive”. Also, the result in [14], in test [6], in test [7], in test [8], in test [9] and in test [15] was inactive. Moreover, the outcome in test [10] is “inactive”; in test [11], “inactive”; with TIMP1, TIMP1 (gene 7076), “inactive”; in test [12] it was “inactive”; in [13] it was “inactive”; in test [16] it was “inactive”.

Usually AC50 stands for the concentration giving half of the maximal activity seen.
